Hits are enriched below; roughly 1.3% of the tested compounds scored in any of these assays.
CtBP-E1A blk: qHTS Assay for Inhibitors of the CtBP/E1A Interaction. CtBP / adenovirus E1A interaction (AlphaScreen). AlphaScreen GST-E1A/His-CtBP binding, 1536-well; hits give low values. activity change, % (concentration not given with the values). 0.49% of 340,000 active
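In 5 uL wells, 23 nL compound meets equimolar GST-E1A and His-CtBP (5X stock 125 nM each) for 2 h, 37 °C. Beads (5X, 50 ug/mL) then 1 h, 37 °C, dark.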
Six1-Eya2 inh: qHTS Assay for Inhibitors of the Six1/Eya2 Interaction; AlphaScreen GST-Six1/His-Eya2 binding, biochemical; hits give low values; activity change, % (concentration not given with the values); 0.56% of 360,000 active
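AlphaScreen with GST-Six1 and His-Eya2 (5X mix: 250 nM and 500 nM), glutathione donor and nickel acceptor beads; buffer 50 mM Tris pH 8.0, 300 mM NaCl, 1 mM TCEP; 1 h at 37 C in the dark.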
CCT chaperon mod: High-Throughput Screening for Modulators of Cytosolic Chaperonin Activity; 0.3% of 360,000 active; activity change, % (concentration not given with the values), hits read low; purified chaperonin ATPase assay, HTRF ADP detection, 30 min; in the data active = activity change below about -30%
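We incubate TRiC, 40 or 20 nM final, with library compounds at 76 uM and 10 uM ATP for 30 min at 37 °C. ADP formed is detected with Transcreener HTRF reagents after 30 min at room temperature.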
pAkt inh: HTS Assay for Inhibitors of Akt Phophorylation: Primary Screen; Neuro2A IGF-stimulated pAkt S473 HTRF, 20 min; hits give low values; activity change, % for hits at 50 µM; 0.32% of 360,000 active; AID 651550, 2012; in the data active = activity change below about -80%; inconclusive = mostly about -51% to -80%
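Single-point screen (50 µM final compound) in Neuro2A cells stimulated 20 min with 6 nM IGF at 37 deg C. After lysis, Ser473-phosphorylated Akt read by HTRF (ex 330 nm, em 615/665 nm) as the 665/615 ratio.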
Numbers without * were called inactive; i = inactive; u = inconclusive; x = no result shown. Cut-off read from the data, not from the text of the source, unless noted: active = activity change below about -65%; inconclusive = mostly about -30% to -63%; inactive = weaker than that. % is set by controls: 0 for no effect and ±100 for the full control effect.

SMILES	CtBP-E1A blk	Six1-Eya2 inh	CCT chaperon mod	pAkt inh
COc1ccc2nc(/N=C/c3c(O)n(-c4cccc(Cl)c4)c(=O)[nH]c3=O)sc2c1	u	-71*	-3	i
CCOP(=S)(OCC)N1CCOCCOCCN(P(=S)(OCC)OCC)CCOCCOCC1	21	17	0	i
c1ccc2oc(-c3ccc4c(c3)CNCc3cnnn3-4)cc2c1	0	7	0	i
Cn1c(=O)c2c(nc(N/N=C/c3c(O)n(-c4ccccc4)c(=S)[nH]c3=O)n2C)n(C)c1=O	-84*	-84*	-2	i
COc1ccc(N2C(=O)CC(N3CC=C(c4ccccc4)CC3)C2=O)cc1 (centres undefined)	0	-7	-61*	i
O=C1NC(=S)NC(=O)C12C(c1ccc(F)cc1)NC(=S)NC2c1ccc(F)cc1 (centres undefined)	-9	-2	-1	-118%*
COc1nc2ccccc2nc1N1CC1	10	5	-2	i
CN(C)[C@@H]1C(=O)C(C(N)=O)=C(O)[C@@]2(O)C(=O)C3=C(O)c4c(O)ccc(Cl)c4[C@@](C)(O)C3C[C@@H]12 (some centres undefined)	-24	-2	0	i
CCCC1(CC(C)C)C(=O)NC(=S)NC1=O	-9	6	-1	i
COc1ccc(OC)c(N2C(=O)NC(=O)/C(=C\c3ccc([N+](=O)[O-])s3)C2=O)c1	u	-67*	2	i
CCCCC(=O)N/N=C/c1c(O)n(-c2cccc3ccccc23)c(=O)[nH]c1=O	x	-71*	1	i
O=C(O)c1ccc2c(c1)C1C(Cl)C(Sc3ccccc3[N+](=O)[O-])CC1C(c1cccc([N+](=O)[O-])c1)N2 (centres undefined)	x	-21	0	i
Cc1nc2ccccc2c(=O)n1-c1ccc(Br)cn1	-3	15	-1	i
N#CC(C#N)=Cc1ccc(N2CCCC2)cc1	-2	3	-46*	i
O=c1c2ccccc2nc(CSc2ncnc3nc[nH]c23)n1-c1ccccc1	-23	0	-2	-84%*
O=c1[nH]c(=O)n(-c2cccc(Cl)c2)c(O)c1/C=N/c1ccccn1	2	-5	-1	i
C=C1[C@@H](OC(C)=O)[C@]23C[C@@H]1[C@@H](OC(C)=O)CC2[C@]12C4C[C@H]3[C@H]1N(CC)C[C@]4(C)CC[C@@H]2O (some centres undefined)	-8	26	-68*	i
COc1ccc(-c2cc(=Nc3cccc(C(=O)O)c3)c3cc(C)ccc3o2)cc1	2	-2	-2	i
Cc1c(N=Nc2c(O)n(Cc3ccccc3)c(=O)[nH]c2=O)c(=O)n(-c2ccccc2)n1C	-72*	-89*	-1	i
O=c1[nH]c2ccccc2n1C1CCN(Cc2ccc(-c3[nH]c4cc5ncnc5cc4nc3-c3ccccc3)cc2)CC1	-9	-29	0	i
CC(=NCCN1CCOCC1)c1c(O)n(-c2ccccc2C)c(=O)[nH]c1=O	8	-2	-1	i
CC(C)C(NC(=O)C(C(C)C)N(C)C)C(=O)N(C)C(C(=O)N1CCCC1C(=O)N1CCCC1C(=O)NCc1ccccc1)C(C)C (centres undefined)	0	24	0	i
CN1CCN(CC#CCOc2ccc(Cl)cc2)CC1	x	7	-6	i
Cc1ccc(N2CCNCC2C)cc1 (centres undefined)	0	11	1	i
CCCCC(=O)N/N=C/c1c(O)n(Cc2ccco2)c(=O)[nH]c1=O	u	-75*	-1	i
NC(Cc1ccc(Cl)cc1)c1csc(Nc2cnccn2)n1 (centres undefined)	u	-72*	-2	i
CCN1C[C@]2(COC)CC[C@H](O)[C@@]34C5C[C@H]6[C@H](O)C5[C@](O)(C[C@H]6OC)[C@@H]([C@H](OC)C23)[C@@H]14 (some centres undefined)	4	-1	0	i
CN(Cc1cccc(-c2ccncc2)c1)C(=O)Oc1ccc([N+](=O)[O-])cc1	-4	-8	2	i

Source: PubChem BioAssay (National Center for Advancing Translational Sciences (NCATS))
